# This is a sample that favours compounds with a hit; in the whole collection about 2.9% have one here.
# PG9 Ab binder = binders of HIV-1 gp120 antibody PG9, primary screen, biochemical, TR-FRET | TR-FRET gp120-PG9 antibody binding | inhibition, % at 6.7 µM | actives 0.43% (n = 360,000) | AID 624416, 2012; in the data active = inhibition above about 8.5%
# EP2 antag = human EP2 receptor antagonists, primary screen, TR-FRET cAMP, C6 glioma cells. Prostaglandin E2 receptor EP2 subtype (Homo sapiens), P43116. C6 glioma cells expressing human EP2; cells stimulated with saturating PGE2. inhibition, % at 25 µM. actives 0.52% (n = 260,000). AID 1422, 2008;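 active = percent inhibition above 40 after rounding to a whole number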;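 note: rat C6 glioma host cells with rolipram phosphodiesterase inhibitor present; the protocol text gives 20 µM as final concentration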
# Target sequence (P43116 whole entry, looked up): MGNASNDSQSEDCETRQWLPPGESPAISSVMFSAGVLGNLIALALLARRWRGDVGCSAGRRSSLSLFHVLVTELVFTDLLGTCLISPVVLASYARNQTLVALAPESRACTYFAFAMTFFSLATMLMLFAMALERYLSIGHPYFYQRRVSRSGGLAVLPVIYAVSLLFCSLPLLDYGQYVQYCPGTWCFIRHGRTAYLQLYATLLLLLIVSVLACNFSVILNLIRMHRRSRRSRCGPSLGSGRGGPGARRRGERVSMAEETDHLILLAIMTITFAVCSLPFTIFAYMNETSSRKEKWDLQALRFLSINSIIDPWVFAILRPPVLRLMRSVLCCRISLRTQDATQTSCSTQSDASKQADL
# NR1D1 modulator = modulators of Rev-erb alpha DNA binding, primary screen, biochemical, FITC-DNA, fluorescence polarization, uHTS | Nuclear receptor subfamily 1 group D member 1 (Homo sapiens), P20393 | Rev-erbα–FITC-DNA binding, 90 min | activity, % at 10 µM | actives 0.79% (n = 370,000) | AID 1259318, 2017;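 active = activity above about 14%, limit read from the data; passing the limit was not always enough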
# EP2 mod = EP2 receptor modulators, cAMP readout, primary screen, cell-based, HTRF cAMP, PGE2 stimulation; Prostaglandin E2 receptor EP2 subtype (Homo sapiens), P43116; actives 0.83% (n = 260,000); EP2-expressing cells, cAMP HTRF FRET, PGE2 co-stimulation; induction, % at 25 µM;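 active = compounds whose cAMP rise, as percent of the full-agonist control response, exceeds 60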;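 note: rat C6 glioma line stably carrying human EP2 under a CMV promoter; the protocol text gives 20 µM as final concentration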
# SKN-1 inh = suppressors of acrylamide-induced Pgst-4::GFP reporter in worms, primary screen, SKN-1 inhibitor project, whole organism, uHTS, GFP/RFP fluorescence ratio, strain VP596; actives 0.49% (n = 360,000); C. elegans VP596 Pgst-4::GFP/RFP ratio, 24 h; inhibition, % at 21.8 µM;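 active = interference check ratio from 0.5 to 1.5 plus GFP to RFP signal ratio inhibition reaching or exceeding a fixed threshold, cut at about 30% in these data, passing the limit was not always enough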
# RAM inhibit = inhibitors of the yeast RAM network, primary screen, dse1pr::URA3 reporter, 5-FOA selection | inhibition, % at 50 µM | actives 1.8% (n = 190,000) | S. cerevisiae dse1pr::URA3 reporter, 5-FOA growth OD615, 2 d; analog-sensitive cbk1-as2 kinase mutant strain;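 active = inhibition above a set limit, 3 SD over mean compound inhibition, cut at about 8.4% in these data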;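 note: inhibition rescues growth on 5-FOA so higher OD means more RAM inhibition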
# PG9 binder conf = binders of anti-gp120 antibody PG9, confirmation, biochemical, TR-FRET | AID 651571, 2012 | actives 90% (n = 1,500) | inhibition, % at 6.7 µM | shares compounds with PG9 Ab binder | TR-FRET PG9 antibody binding; in the data active = inhibition above about 9%
# PGV04 counter = binders of control antibody PGV04, counter-screen for PG9 antibody binder project, biochemical, TR-FRET, distinct HIV envelope site; shares compounds with PG9 Ab binder; TR-FRET PGV04 antibody-gp120 binding; inhibition, % at 6.7 µM; actives 95% (n = 1,500); AID 651604, 2012; in the data active = inhibition above about 9.5%
# PG9 binder DR = small-molecule binders of antibody PG9, dose response, biochemical, TR-FRET, HIV-1 gp120 antibody; 95 tested, under 10 active; TR-FRET PG9 antibody-gp120 binding inhibition; IC50, µM; shares compounds with PG9 Ab binder; in the data active = IC50 below about 10 µM
# PGV04 binding DR = binders of control antibody PGV04, dose response, counter-screen for PG9 antibody binder project, biochemical, TR-FRET, distinct HIV envelope site | shares compounds with PG9 Ab binder | TR-FRET binding to control antibody PGV04 | IC50, µM | actives 20% (n = 95)
# PG126 DR counter = binders of control antibody PG126, dose response, counter-screen for PG9 antibody binder project, biochemical, TR-FRET, distinct HIV envelope site. shares compounds with PG9 Ab binder. TR-FRET binding to antibody PG126, counterscreen. IC50, µM. actives 20% (n = 95)
# NR1D1 mod conf = modulators of Rev-erb alpha DNA binding, confirmation, biochemical, FITC-DNA, fluorescence polarization, single point. shares compounds with NR1D1 modulator. 90 min. activation, % at 25 µM. actives 61% (n = 3,000). AID 1259319, 2017;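 active = activation at or above a set limit, or at least 3 SD above the negative control mean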
# RORg counter = modulation of RORgamma DNA binding, dose response, counter-screen for Rev-erb alpha modulator project, biochemical, fluorescence polarization, FITC-DNA. shares compounds with NR1D1 modulator. purified RORgamma protein-FITC-DNA binding. IC50, µM. actives 8% (n = 910);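 active = Compounds whose fitted half-maximal concentration for disrupting protein-DNA binding is below 10 micromolar; the record names Rev-erb in its text, so the target is in doubt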
# Hits are given with their value; - = inactive; . = no result shown. Cut-off read from the data, not from the text of the source, unless noted: active = IC50 below about 9 µM; inactive = the rest.
SMILES,PG9 Ab binder,EP2 antag,NR1D1 modulator,EP2 mod,SKN-1 inh,RAM inhibit,PG9 binder conf,PGV04 counter,NR1D1 mod conf,others
O=C(Cn1cnc2c(oc3nc4c(cc32)CCCC4)c1=O)Nc1cccc(Cl)c1,9.1,.,57.1,.,-,.,25.6,25.0,-,PG9 binder DR=-;PGV04 binding DR=-;PG126 DR counter=-
Cc1cccc(C(=O)Nc2nc3ccc(S(C)(=O)=O)cc3s2)c1,34.4,.,35.8,.,-,.,14.9,37.7,21.9,
COc1ccccc1N1CCN(C(=O)CSc2nnc(-c3ccccc3Cl)o2)CC1,.,-,.,-,.,.,.,.,.,
Cc1ccc(-n2nc3c(N4CCC(C(=O)NCCc5cccs5)CC4)nnc(C)c3c2C)cc1,12.2,.,29.9,.,-,.,25.2,35.9,36.0,RORg counter=-
O=C(NNc1ccc([N+](=O)[O-])cc1)C1C2CCCCC21 (stereo not drawn),-,-,-,-,-,-,.,.,.,
Oc1ccc(Br)cc1C1Nc2ccccc2S1 (stereo not drawn),24.8,.,151.7,.,-,.,20.6,43.6,88.6,RORg counter=-
O=C(CCCCCn1c(=S)[nH]c2ccc(N3CCOCC3)cc2c1=O)NCc1ccc2c(c1)OCO2,20.9,-,22.3,-,-,-,16.5,23.8,-,
COc1ccc(C)cc1NC(=O)C1CCCN(c2nc(C)cc(C)n2)C1 (stereo not drawn),.,-,.,-,.,.,.,.,.,
O=C(CCCCCn1c(=S)[nH]c2ccc(N3CCOCC3)cc2c1=O)NCc1ccc(Cl)cc1,20.6,-,18.0,-,-,-,16.0,24.7,-,
Cc1ccc(C(=O)Nc2nc3ccc(S(C)(=O)=O)cc3s2)cc1C,20.7,.,25.6,.,-,.,32.2,50.9,21.3,
Cc1cc(C)c(NC(=O)CSc2nc3ncc(Br)cc3[nH]2)c(C)c1,39.3,.,124.0,.,-,.,40.9,64.8,98.9,RORg counter=-
CC(=O)c1ccc(N2CCN(S(=O)(=O)c3cc4c(cc3C)NC(=O)CO4)CC2)cc1,36.6,.,31.3,.,-,.,33.3,47.6,22.9,
CCOC(=O)C1CCCN(C(=O)Cn2ncc3cccn3c2=O)C1 (stereo not drawn),.,-,.,-,.,.,.,.,.,
COc1ccc(C(=O)Nc2nc3ccc(S(C)(=O)=O)cc3s2)cc1OC,21.8,-,30.3,-,-,-,27.8,40.2,24.8,
CCCNC(=O)CS(=O)(=O)Cc1nc(-c2cccc(OC)c2)oc1C,-,-,-,-,-,-,.,.,.,
